From the supplement of paper PMC9446081 come the findings set out here.

The campaign covered roughly 39,000 compounds. About 220 (0.56%) showed activity. The list comes from a sample in which actives are over-represented; it also holds similar structures and randomly drawn compounds. Values without a mark were called inactive.
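Note: Wild-type cells incubated without shaking, value is the mean of two biological replicates.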

In this assay the test system is Escherichia coli K-12 BW25113. Nature of the assay: relative growth (OD600 normalised to plate interquartile mean) (fraction); higher = less growth inhibition, active = 0.2 or less. Particulars: 50 µM; LB; incubation time: overnight (16-24 h).
For `COc1ccc(S(=O)(=O)N(C)C[C@H]2OCCCC[C@H](C)Oc3ccc(NS(=O)(=O)c4cn(C)cn4)cc3C(=O)N([C@@H](C)CO)C[C@@H]2C)cc1`, the relative growth is 1. With `CC1=C(C(=O)O)N2C(=O)C(NC(=O)C(N)c3ccc(O)cc3)C2SC1` (centres undefined), the relative growth is 0.986. With `Cc1ccc(S(=O)(=O)Nc2ccc3c(c2)C(=O)N([C@@H](C)CO)C[C@@H](C)[C@@H](CN(C)C(=O)Nc2cccc4ccccc24)OCCCC[C@@H](C)O3)cc1`, the relative growth was 0.998. `CC(=O)On1cc(F)c(=O)[nH]c1=O`: the relative growth was 0.0691 (active). On to `C[C@H]1CN([C@@H](C)CO)C(=O)c2cccc(NS(=O)(=O)c3cn(C)cn3)c2O[C@@H]1CN(C)S(=O)(=O)c1cccs1`, for which the relative growth is 1.01. The same measure for `C[N+](C)(C)CCCCCC[N+](C)(C)C.[Br-].[Br-]`: 0.862; for `COc1ccc(Cc2cnc(N)nc2N)cc1OC`: 0.0502 (active); for `C[C@@H]1CN([C@@H](C)CO)C(=O)Cc2cc(NC(=O)Cc3cn(C)c4ccccc34)ccc2O[C@H]1CN(C)Cc1ccc(C(=O)Nc2ccccc2N)cc1`: 0.988. Take `COC[C@H](C)N1C[C@H](C)[C@@H](CN(C)Cc2ccc(Oc3ccccc3)cc2)Oc2c(NC(=O)c3ccncc3)cccc2C1=O`: the relative growth was 1. The result for `CO[C@H]1CN(C)C(=O)c2cc(NC(=O)Nc3cccc(F)c3)ccc2OC[C@@H](C)N(C(=O)Nc2c(C)noc2C)C[C@H]1C` reads 0.978. With `NC[C@H]1O[C@H](O[C@H]2[C@H](O[C@@H]3O[C@H](CO)[C@@H](O)[C@H]3O)[C@@H](O)[C@H](N)C[C@@H]2N)[C@H](N)[C@@H](O)[C@@H]1O`, the relative growth was 0.515. The same measure for `NC[C@H]1O[C@H](O[C@H]2[C@H](O)[C@@H](O[C@H]3O[C@H](CO)[C@@H](O)[C@H](N)[C@H]3O)[C@H](N)C[C@@H]2N)[C@H](N)C[C@@H]1O`: 0.0393 (active); for `NC(=O)[C@@H]1CC[C@@H]2CN1C(=O)N2OS(=O)(=O)O`: 0.19 (active). The result for `O=C(O)c1ccc2c(c1)OCO2` reads 0.853; that for `COc1ccc(NC(=O)Nc2ccc3c(c2)C(=O)N([C@H](C)CO)C[C@@H](C)[C@@H](CN(C)S(=O)(=O)c2cccs2)OCCCC[C@@H](C)O3)cc1`, 1.02; that for `CO[C@@H]1CN(C)C(=O)c2cc(NS(=O)(=O)CC(F)(F)F)ccc2OC[C@@H](C)N(C(=O)c2ccc3c(c2)OCO3)C[C@H]1C`, 0.937. In the case of `CC1=C(C(=O)O)N2C(=O)[C@@H](NC(=O)[C@H](N)C3=CCC=CC3)[C@H]2SC1`, the relative growth was 1.03. Regarding `N[C@@H](C(=O)N[C@@H]1C(=O)N2C(C(=O)O)=C(Cl)CC[C@H]12)c1ccccc1`, the relative growth was 0.0311 (active). `CC(C)CC#Cc1ccc2c(c1)O[C@H](CN(C)C(=O)NC1CCCC1)[C@H](C)CN([C@@H](C)CO)S2(=O)=O`: the relative growth is 0.997. For the compound `COc1cc(O)cc(OC)c1OC`, the relative growth was 1.1.

On to `NC1(CC(=O)O)CCN(Cc2ccccc2)CC1`, for which the relative growth is 0.999. The result for `COc1ccc(S(=O)(=O)N(C)C[C@H]2Oc3cc(C#CC4CCCC4)ccc3S(=O)(=O)N([C@@H](C)CO)C[C@H]2C)cc1` reads 1.04; that for `Cn1cnc(S(=O)(=O)N2C[C@@H](O)COC[C@H]3O[C@@H](CC(=O)N4CCN(c5ccccc5)CC4)CC[C@@H]32)c1`, 1.02. Consider `C=CCOC(=O)[C@H]1[C@@H]2C(=O)O[C@@H](c3ccccc3)[C@@H](c3ccccc3)N2[C@@H](c2ccc(OCCOC(=O)NCCCCCC(=O)NO)cc2)[C@@]12C(=O)Nc1ccc(I)cc12`, for which the relative growth was 0.993. With `Cc1ccc(S(=O)(=O)N(C)C[C@H]2Oc3c(NC(=O)NC(C)C)cccc3C(=O)N([C@@H](C)CO)C[C@H]2C)cc1`, the relative growth was 0.992.

For `COC1C=COC2(C)Oc3c(C)c(O)c4c(O)c(c(C=NN5CCN(C)CC5)c(O)c4c3C2=O)NC(=O)C(C)=CC=CC(C)C(O)C(C)C(O)C(C)C(OC(C)=O)C1C` (centres undefined), the relative growth is 0.0777 (active). Take `Cc1noc(C)c1NC(=O)Nc1cccc2c1O[C@H](CN(C)Cc1ccc(Oc3ccccc3)cc1)[C@H](C)CN([C@H](C)CO)C2=O`: the relative growth is 0.982.

Regarding `C[C@H](CO)N1C[C@H](C)[C@@H](CN(C)Cc2ccc3c(c2)OCO3)Oc2ccc(NC(=O)c3ccncc3)cc2CC1=O`, the relative growth was 1.01. Regarding `CO[C@H]1C[C@H](O[C@H]2[C@H](C)[C@@H](O[C@H]3O[C@H](C)C[C@H](N(C)C)[C@H]3O)[C@@H](C)C[C@]3(CO3)C(=O)[C@H](C)[C@@H](O)[C@@H](C)[C@@H](C)OC(=O)[C@@H]2C)O[C@@H](C)[C@@H]1O`, the relative growth was 0.954. The result for `NCC1OC(OC2C(N)CC(N)C(OC3OC(CO)C(O)C(N)C3O)C2O)C(O)C(O)C1O.O=S(=O)(O)O` (centres undefined) reads 0.982. Turning to `CCCNC(=O)N1C[C@H](C)[C@H](OC)CN(C)C(=O)c2ccc(NS(=O)(=O)CC(F)(F)F)cc2OC[C@H]1C`, the relative growth is 0.974. Regarding `CCC(C)CCCCC(=O)NC(CCN)C(=O)NC(C(=O)NC(CCN)C(=O)NC1CCNC(=O)C(C(C)O)NC(=O)C(CCN)NC(=O)C(CCN)NC(=O)C(CC(C)C)NC(=O)C(Cc2ccccc2)NC(=O)C(CCN)NC1=O)C(C)O.O=S(=O)(O)O` (centres undefined), the relative growth was 0.0419 (active). The same measure for `O=C1C=CC(=O)N1`: 0.0291 (active); for `Cc1cc(C(=O)Nc2cccc3c2O[C@@H](CN(C)S(=O)(=O)c2ccccc2)[C@H](C)CN([C@@H](C)CO)C3=O)n(C)n1`: 1.01. In the case of `CCS(=O)(=O)Nc1ccc2c(c1)C(=O)N(C)[C@@H]1CC[C@@H](CC(=O)NCc3ccc(OC)cc3)O[C@@H]1CO2`, the relative growth was 1.01. As for `CCn1cc(C(=O)O)c(=O)c2cc(F)c(N3CCNC(C)C3)c(F)c21.Cl` (centres undefined), the relative growth was 0.0478 (active).

As to `CC(O)C1C(=O)N2C(C(=O)[O-])=C(SC3Cn4cnc[n+]4C3)C(C)C12` (centres undefined), the relative growth is 0.307. As for `C[C@H](CO)N1C[C@H](C)[C@H](CN(C)S(=O)(=O)c2ccc(Cl)cc2)Oc2ccc(NC(=O)CCCN(C)C)cc2C1=O`, the relative growth is 0.989. The result for `C[C@@H]1CN([C@H](C)CO)C(=O)c2cccc(NS(C)(=O)=O)c2O[C@H]1CN(C)C(=O)NC1CCCCC1` reads 1.01. The same measure for `Cc1noc(C)c1S(=O)(=O)N(C)C[C@H]1Oc2c(NS(=O)(=O)c3cn(C)cn3)cccc2C(=O)N([C@H](C)CO)C[C@@H]1C`: 0.992; for `COc1ccc(NC(=O)N(C)C[C@@H]2Oc3ccc(NC(=O)Nc4ccc(C(F)(F)F)cc4)cc3C(=O)N([C@@H](C)CO)C[C@H]2C)cc1`: 1.03; for `C[C@H](CO)N1C[C@H](C)[C@@H](CN(C)S(=O)(=O)c2cn(C)cn2)Oc2ccc(NC(=O)Nc3ccc(F)cc3)cc2CC1=O`: 0.986. The result for `CCCCCCCCCCCCCCCC[N+](C)(C)CCN(Cc1ccc(OC)cc1)c1ncccn1` reads 0.555; that for `CC1(C)SC2C(NC(=O)Cc3ccccc3)C(=O)N2C1C(=O)[O-].[K+]` (centres undefined), 0.576. On to `COc1ccc2c(c1OC)C(=O)OC2C1c2c(cc3c(c2OC)OCO3)CCN1C.Cl` (centres undefined), for which the relative growth was 0.0513 (active).

In the case of `CC1=C(C(=O)O)N2C(=O)[C@@H](NC(=O)[C@H](N)c3ccc(O)cc3)[C@H]2SC1`, the relative growth is 1.06. Consider `CO/N=C1\CN(c2nc3c(cc2F)c(=O)c(C(=O)O)cn3C2CC2)C[C@@H]1CN`, for which the relative growth is 0.154 (active).

As to `COc1ccc(CN(C)C[C@H]2OCCCC[C@H](C)Oc3ccc(NS(=O)(=O)c4ccc(C)cc4)cc3C(=O)N([C@H](C)CO)C[C@@H]2C)cc1`, the relative growth was 1.

On to `CSC1=N[C@@]2(C)CCCC[C@@H]2c2c1ccc1ccccc21`, for which the relative growth was 1.01. Regarding `CCCCCCCCCCCCCCCC(=O)OCC(NC(=O)C(Cl)Cl)C(O)c1ccc([N+](=O)[O-])cc1` (centres undefined), the relative growth is 0.559. The same measure for `COc1ccc(NC(=O)Nc2ccc3c(c2)CC(=O)N([C@H](C)CO)C[C@@H](C)[C@@H](CN(C)S(=O)(=O)c2c(C)noc2C)O3)cc1`: 0.969; for `C[C@H]1CN([C@@H](C)CO)C(=O)Cc2cc(NC(=O)NC3CCCCC3)ccc2O[C@H]1CN(C)S(=O)(=O)c1cn(C)cn1`: 0.985; for `CCn1cc(C(=O)O)c(=O)c2cnc(N3CCCC3)nc21`: 1.09.

Consider `O=C(C[C@H]1C[C@@H]2c3cc(NC(=O)Cc4ccncc4)ccc3O[C@@H]2[C@@H](CO)O1)NCCN1CCCCC1`, for which the relative growth is 0.983. On to `Cc1noc(C)c1NC(=O)Nc1ccc2c(c1)C(=O)N([C@@H](C)CO)C[C@@H](C)[C@H](CN(C)Cc1ccncc1)OCCCC[C@H](C)O2`, for which the relative growth is 0.993. Regarding `CN1CCN(CC(=O)N2c3ccccc3C(=O)Nc3cccnc32)CC1.Cl.Cl`, the relative growth is 1.08. In the case of `Nc1ccc(OCC(=O)N2CCOCC2)cc1`, the relative growth was 1.03. As to `CON=C(C(=O)NC1C(=O)N2C(C(=O)O)=C(CSC(=O)c3ccco3)CSC12)c1csc(N)n1.Cl` (centres undefined), the relative growth was 0.0447 (active). `CN(C)[C@@H]1C(=O)[C@@H](C(=O)NCNCCCC[C@H](N)C(=O)O)C(=O)[C@@]2(O)C(=O)[C@@H]3C(=O)c4c(O)cccc4[C@@](C)(O)[C@H]3C[C@@H]12`: the relative growth was 0.977.

Take `CO[C@@H]1[C@@H](OC(=O)c2ccc(C)[nH]2)[C@@H](O)[C@@H](Oc2ccc3c(c2C)OC(=O)[C@H](NC(=O)c2[nH]cc(CC(=O)Nc4cc5ccc(O[C@@H]6OC(C)(C)[C@H](OC)[C@@H](OC(=O)c7ccc(C)[nH]7)[C@H]6O)c(C)c5oc4=O)c2C)C3)CC1(C)C`: the relative growth was 0.0629 (active). As to `Cl.Cl.N=C(NCCCCCCNC(=N)NC(=N)Nc1ccc(Cl)cc1)NC(=N)Nc1ccc(Cl)cc1`, the relative growth was 0.0423 (active). For the compound `C[C@H]1CN([C@@H](C)CO)C(=O)Cc2cc(NC(=O)CCN3CCOCC3)ccc2O[C@@H]1CN(C)S(=O)(=O)c1cn(C)cn1`, the relative growth was 1.03. `C[C@H]1CN([C@@H](C)CO)C(=O)c2cc(NC(=O)C3CC3)ccc2O[C@@H]1CN(C)S(=O)(=O)c1cn(C)cn1`: the relative growth was 0.941. The same measure for `CN(C)[C@@H]1C(=O)C(C(=O)NCN2CCCC2)=C(O)[C@@]2(O)C(O)=C3C(=O)c4c(O)cccc4[C@@](C)(O)[C@H]3C[C@@H]12`: 0.516; for `C[C@@H]1CN([C@H](C)CO)C(=O)c2cc(C#CCN(C)C)cnc2O[C@H]1CN(C)C(=O)CCN1CCCCC1`: 0.983; for `Nc1nc(=O)c2ncn(COCCO)c2[nH]1`: 1.

In the case of `C[C@@H]1CN([C@H](C)CO)C(=O)Cc2cc(NC(=O)Nc3ccc4c(c3)OCO4)ccc2O[C@@H]1CN(C)Cc1ccc(C(F)(F)F)cc1`, the relative growth was 1.02. As to `Cl.NCCCC(=O)O` [gamma-AMINOBUTYRIC ACID HYDROCHLORIDE], the relative growth was 0.905. Regarding `Cn1c(=O)[nH]c(=O)c2c1nc(N1CCN(CC(N)=O)CC1)n2C/C=C/c1ccccc1`, the relative growth is 0.988.
